# Laboratory results reported in PubChem BioAssay (NCI).
# About 79,000 compounds went through this panel and 15% of them were active in at least one assay; those are over-represented in the sample as a whole. A number with no mark means an inactive call. The source made the active and inactive calls. Cut-off read from the data, not from the text of the source: active = growth inhibition above about 70%; inactive = the rest.
# What was measured:
# [1] = NCI Yeast Anticancer Drug Screen. Data for the rad50 strain (AID 155);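 note: 0% = growth of vehicle-only cultures of the same strain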; conditions: S. cerevisiae rad50 strain growth inhibition; at 50.0 µM; hits give high values
# Summary of the method: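 Vehicle-treated cultures provide the reference for the growth inhibition reported for compound-exposed, repair-deficient yeast.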
# [2] = NCI Yeast Anticancer Drug Screen. Data for the mec2-1 strain (AID 157); conditions: S. cerevisiae mec2-1 strain, at 50.0 µM, hits give high values
# Summary of the method: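 Growth inhibition is read against vehicle-treated controls after compound exposure of the mec2-1 yeast strain, which is defective in DNA damage repair or cell cycle control.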
# [3] = NCI Yeast Anticancer Drug Screen. Data for the sgs1 mgt1 strain (AID 161);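 note: 0% = growth of cultures given vehicle only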; conditions: S. cerevisiae sgs1 mgt1 strain, at 50.0 µM, hits give high values
# Summary of the method: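 Percent growth inhibition was derived by comparing compound-exposed mutant yeast with vehicle-exposed cultures. The strain carries alterations in DNA damage repair.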
# [4] = NCI Yeast Anticancer Drug Screen. Data for the cln2 rad14 strain (AID 165);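 note: 0% = growth equal to vehicle treated cultures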; conditions: S. cerevisiae cln2 rad14 strain, at 50.0 µM, hits give high values
# Summary of the method: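 Growth inhibition, relative to vehicle-treated controls, is the read-out. The test organism is a yeast strain with defined genetic alterations, cln2 rad14.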
# [5] = NCI Yeast Anticancer Drug Screen. Data for the bub3 strain (AID 167); conditions: S. cerevisiae bub3 mutant strain, at 50.0 µM, hits give high values
# Summary of the method: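 Mutant yeast screening strain plus compound; vehicle-treated cultures serve as the 0% inhibition reference.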
# [6] = NCI Yeast Anticancer Drug Screen. Data for the mlh1 rad18 strain (AID 175); conditions: S. cerevisiae mlh1 rad18 strain growth inhibition; at 50.0 µM; hits give high values
# Summary of the method: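 Cells of a genetically altered yeast strain, deficient in DNA damage repair, were treated with compound. Their growth was then compared with that of vehicle-treated cultures to give inhibition.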
SMILES,growth inhibition [1],growth inhibition [2],growth inhibition [3],growth inhibition [4],growth inhibition [5],growth inhibition [6]
COC(=O)C1=C(C(=O)OC)C2(C(=O)OC)OC1(OC)C(C1(C(=O)OC)C(C(=O)OC)=C1C(=O)OC)=C2C(=O)OC (stereo not drawn),16%,14.2%,8.9%,16.1%,1.25%,9.7%
C=C1C(=O)[C@@]23CC[C@@H]4[C@@]5(C)CCC[C@@]4(OC5=O)[C@@]2(C)CC[C@@H]1C3,92.1% (active),93.7% (active),93.8% (active),89.3% (active),93.3% (active),92.3% (active)
O=C(NC1C2CC3CC(C2)CC1C3)c1ccncn1 (stereo not drawn),25.1%,4.75%,17.8%,38%,13.2%,26.2%
OC(CCCCCCCCC(O)CN1CCCCC1)CN1CCCCC1 (stereo not drawn),3.3%,25.6%,5.45%,11%,20.6%,15.1%
C=CC(C)(C)[C@@]12CC3C(=O)N[C@@H](Cc4ccccc4)C(=O)N3[C@@H]1N(C(C)=O)c1ccccc12 (stereo partly drawn),73.2% (active),12.2%,16.7%,50.5%,45.6%,53.1%
CCOC(=O)c1[nH]c(C)c(C(=O)OC(C)(C)C)c1C,4.55%,14.8%,0.35%,10.4%,-4.65%,0.45%
CCCCC(O)c1ccc[n+]([O-])c1 (stereo not drawn),4.3%,-21%,0.6%,2.95%,-3.4%,3.95%
COc1ccc(OC)c(/C=C/c2ccccc2)c1,0.5%,-29.1%,8.25%,-24.8%,1.6%,-14.9%
O=C(O)C1CC1Br (stereo not drawn),9.15%,-15.3%,-3.65%,-14.4%,2.45%,5.8%
CCOC(=O)c1ccc(OCC)cc1O,2.25%,-8%,0.6%,-17.6%,-30.4%,-15.8%
NC(N)=N/N=C/c1c(Cl)nc2n1CCS2,-7.35%,-32.2%,-9.5%,3.5%,22.4%,-6.8%
c1cc(-c2nnc(-c3ccncc3)s2)ccn1,6.2%,-1.35%,-9.25%,32.5%,14.5%,-8.15%
CCCCCCCCCCCCCCCCC(CCCCCCCCCCCCCCCC)c1ccccc1,35.2%,-0.65%,13.4%,-18.1%,4.05%,18.6%
COc1c(C(=O)O)[nH]c(=O)[nH]c1=O,4.85%,-30.1%,5.8%,-5.65%,-14.3%,-5.5%
NNC(=O)NN1C(=O)c2cc(S(=O)(=O)O)cc3c(N)c(S(=O)(=O)O)cc(c23)C1=O,35.2%,-3.05%,14.6%,6.35%,-5.45%,10.3%
FC1(F)SC2CCCCCCCCCCC2C1(F)F (stereo not drawn),-42.6%,-15.3%,-20.4%,-18.7%,29.1%,2.05%
CN(C)Cc1ccccc1COC(=O)c1ccc([N+](=O)[O-])cc1Cl,-8.9%,-12.6%,10.8%,-29.1%,3.65%,-34.1%
O=C1/C(=C/c2ccc3c(c2)CCC3)Cc2cc3c(cc21)CCC3,-10%,11.7%,-23.4%,21.4%,-1.15%,4.75%
CCOc1ccccc1N=Nc1c(C)nc(N)nc1OCC,6.65%,6.65%,6.55%,-30.1%,4%,14.9%

SMILES,growth inhibition [1],growth inhibition [2],growth inhibition [3],growth inhibition [4],growth inhibition [5],growth inhibition [6]
CCOC(=O)c1[nH]c(C)cc1C,2.95%,-15.9%,-7.55%,-18.2%,-22.4%,-0.9%
CCCC(C)C1(CCC)C(=O)N=C(N)N=C1N (stereo not drawn),3.8%,7.75%,-3.9%,12.4%,-2.8%,-10.5%
Cc1nc2ccc(Br)cc2c(=O)n1-c1ccc(N=Cc2ccccc2Cl)cc1,49.8%,16.5%,26.6%,19.6%,2.6%,34.8%
CCOC(=O)c1nc2ccc(C(F)(F)F)cc2nc1NCc1ccc(OC)cc1,4.6%,9.8%,-1.15%,17.2%,5.15%,-15.7%
O=C1O/C(=C(\Br)c2ccc([N+](=O)[O-])cc2)c2ccccc21,30.4%,-27.4%,19.4%,0.85%,-5.9%,1.05%
Cc1ncc(CO)c(/C=N\NC(N)=S)c1O,9.85%,4.7%,8.3%,-48.5%,-39.1%,-7.25%
CN(C)c1ccccc1N(C)C,5.5%,-15.4%,-14.9%,-8.2%,-1.35%,-13%
COc1ccc(/C=C2/CCOC2=O)cc1,44.1%,18.7%,11.4%,-9.3%,-2.6%,28.8%
COc1cccc(Br)c1OC,-5.4%,1.2%,20.8%,38.6%,31.9%,-3.1%
Nc1ccc2c(=O)[nH][nH]c2c1,-26.6%,-40.5%,-25%,10.8%,-25.2%,-9.2%
CC(C)c1cc2c(O)c(c1)Cc1cc(C(C)C)cc(c1O)Cc1cc(C(C)C)cc(c1O)Cc1cc(C(C)C)cc(c1O)Cc1cc(C(C)C)cc(c1O)Cc1cc(C(C)C)cc(c1O)C2,-21.1%,-0.85%,-14.8%,14.6%,3.55%,-24.1%
CCCCCCC(O)Cc1ccccc1 (stereo not drawn),5.95%,5.1%,-5.5%,-12.3%,-24.9%,1.2%
CCN(CC)CCOC(=O)Nc1cc(C)cc(C)c1,24.6%,-9.15%,27.5%,16.4%,31.9%,17.1%
COc1ccc(N=Nc2cc(OC)c(N=Nc3c(O)c4ccccc4[nH]c3=O)cc2OC)cc1,18.1%,16.8%,25.1%,13.8%,-14.2%,17.1%
NC(N)=NC(=O)c1ccccc1,-26.4%,-12.2%,-9.55%,-23.1%,-0.55%,12.9%
c1ccc(CC2NCCc3c2[nH]c2ccccc32)cc1 (stereo not drawn),-14.2%,2.9%,-5.05%,-6.2%,-11.9%,1.5%
COc1ccc(N(C(=O)Nc2ccc(Cl)c(Cl)c2)c2ccccc2)cc1,-32.1%,-28.4%,-19.2%,-1.45%,14.3%,-10.4%
C1CC(CCN2CCOCC2)CCN1,-16.4%,-46.6%,-17.3%,9.8%,-2.7%,-8.45%
COc1ccc(C2CC(=O)Oc3cc4c(cc32)OCO4)cc1 (stereo not drawn),-10.2%,-8.05%,-11.2%,-11.6%,-2.2%,-15.9%
